Measurements: the supplement of paper PMC11732987, “Enantioselective OTUD7B fragment discovery through chemoproteomics screening and high-throughput optimisation” (Communications Chemistry, 2025)

Legend:
Assay in all cases: log2 ratio of Biotin-Ahx-Ub-VS probe labelling (fragment/DMSO); higher = less target engagement (more negative = stronger competition), active = hit call of the paper (q ≤ 0.05, log2 ratio ≤ -1)
Settings in all cases: compound concentration: 200 uM; treatment time: 3 h
USP19 = molecular target: T1, USP19 (UniProt O94966)
T1 sequence (whole entry): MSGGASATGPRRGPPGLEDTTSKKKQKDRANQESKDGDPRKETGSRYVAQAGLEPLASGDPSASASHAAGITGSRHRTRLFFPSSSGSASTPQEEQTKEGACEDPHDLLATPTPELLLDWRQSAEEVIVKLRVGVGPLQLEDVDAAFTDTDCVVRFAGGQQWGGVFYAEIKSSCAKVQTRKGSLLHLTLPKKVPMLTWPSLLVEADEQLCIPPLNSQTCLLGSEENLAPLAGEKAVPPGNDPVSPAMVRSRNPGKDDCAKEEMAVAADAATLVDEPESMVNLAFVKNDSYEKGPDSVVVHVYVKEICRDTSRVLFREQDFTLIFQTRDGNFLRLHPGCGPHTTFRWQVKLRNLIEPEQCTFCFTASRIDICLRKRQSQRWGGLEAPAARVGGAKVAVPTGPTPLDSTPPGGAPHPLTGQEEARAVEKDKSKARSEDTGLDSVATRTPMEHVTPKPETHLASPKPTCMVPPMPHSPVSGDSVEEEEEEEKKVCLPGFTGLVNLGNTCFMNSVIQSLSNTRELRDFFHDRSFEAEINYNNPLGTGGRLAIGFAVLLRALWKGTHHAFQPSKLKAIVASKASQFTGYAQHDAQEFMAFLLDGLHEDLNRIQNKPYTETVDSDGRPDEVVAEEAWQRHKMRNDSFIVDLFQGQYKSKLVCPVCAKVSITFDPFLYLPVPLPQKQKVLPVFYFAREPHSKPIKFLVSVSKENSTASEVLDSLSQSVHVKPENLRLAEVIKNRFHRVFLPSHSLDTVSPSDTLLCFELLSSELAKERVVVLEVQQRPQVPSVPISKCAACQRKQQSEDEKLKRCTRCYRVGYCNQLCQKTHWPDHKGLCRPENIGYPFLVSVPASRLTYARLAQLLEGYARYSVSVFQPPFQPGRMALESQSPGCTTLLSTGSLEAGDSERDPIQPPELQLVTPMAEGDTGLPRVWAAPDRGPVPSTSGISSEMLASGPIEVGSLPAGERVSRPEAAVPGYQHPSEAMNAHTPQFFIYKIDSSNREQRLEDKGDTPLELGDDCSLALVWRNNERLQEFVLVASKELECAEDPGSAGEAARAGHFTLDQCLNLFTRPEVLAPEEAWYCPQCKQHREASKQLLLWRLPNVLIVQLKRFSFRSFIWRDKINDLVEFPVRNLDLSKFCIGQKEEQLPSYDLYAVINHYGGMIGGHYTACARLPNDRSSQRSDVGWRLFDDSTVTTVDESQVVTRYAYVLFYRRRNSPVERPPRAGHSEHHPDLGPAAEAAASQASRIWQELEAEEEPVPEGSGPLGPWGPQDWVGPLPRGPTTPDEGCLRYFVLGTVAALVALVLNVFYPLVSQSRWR
Method in brief: (§1)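 The table lists average log2 ratios of fragment over vehicle, from an unpaired t-test on global-median-normalised Spectronaut label-free quantities. Proteins with ≥2 unique peptides were used. Samples were HEK293T lysate (495 µg) treated in triplicate with fragment at 200 µM or vehicle for 3 h, then with Biotin-Ahx-Ub-VS (0.5 µM final) for 1 h, with labelled DUBs NeutrAvidin-enriched and run by diaPASEF LC-MS/MS.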

USP22 = molecular target: T2, USP22 (UniProt Q9UPT9)
T2 sequence (whole entry): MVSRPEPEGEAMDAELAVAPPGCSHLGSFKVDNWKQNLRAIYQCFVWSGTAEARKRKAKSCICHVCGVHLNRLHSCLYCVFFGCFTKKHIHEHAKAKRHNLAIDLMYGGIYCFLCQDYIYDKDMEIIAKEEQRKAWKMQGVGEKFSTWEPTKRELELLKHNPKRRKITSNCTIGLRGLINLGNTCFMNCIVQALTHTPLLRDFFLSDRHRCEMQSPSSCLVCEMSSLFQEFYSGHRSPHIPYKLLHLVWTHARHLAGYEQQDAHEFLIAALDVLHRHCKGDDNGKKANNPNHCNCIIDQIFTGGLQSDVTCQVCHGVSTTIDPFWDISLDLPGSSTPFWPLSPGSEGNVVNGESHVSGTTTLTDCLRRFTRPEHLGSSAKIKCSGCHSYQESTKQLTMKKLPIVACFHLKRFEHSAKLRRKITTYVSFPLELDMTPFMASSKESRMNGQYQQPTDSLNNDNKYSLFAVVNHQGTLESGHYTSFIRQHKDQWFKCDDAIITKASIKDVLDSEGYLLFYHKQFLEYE
Method in brief: as §1

USP24 = USP24 (UniProt Q9UPU5)
Sequence of USP24 (Q9UPU5 whole entry): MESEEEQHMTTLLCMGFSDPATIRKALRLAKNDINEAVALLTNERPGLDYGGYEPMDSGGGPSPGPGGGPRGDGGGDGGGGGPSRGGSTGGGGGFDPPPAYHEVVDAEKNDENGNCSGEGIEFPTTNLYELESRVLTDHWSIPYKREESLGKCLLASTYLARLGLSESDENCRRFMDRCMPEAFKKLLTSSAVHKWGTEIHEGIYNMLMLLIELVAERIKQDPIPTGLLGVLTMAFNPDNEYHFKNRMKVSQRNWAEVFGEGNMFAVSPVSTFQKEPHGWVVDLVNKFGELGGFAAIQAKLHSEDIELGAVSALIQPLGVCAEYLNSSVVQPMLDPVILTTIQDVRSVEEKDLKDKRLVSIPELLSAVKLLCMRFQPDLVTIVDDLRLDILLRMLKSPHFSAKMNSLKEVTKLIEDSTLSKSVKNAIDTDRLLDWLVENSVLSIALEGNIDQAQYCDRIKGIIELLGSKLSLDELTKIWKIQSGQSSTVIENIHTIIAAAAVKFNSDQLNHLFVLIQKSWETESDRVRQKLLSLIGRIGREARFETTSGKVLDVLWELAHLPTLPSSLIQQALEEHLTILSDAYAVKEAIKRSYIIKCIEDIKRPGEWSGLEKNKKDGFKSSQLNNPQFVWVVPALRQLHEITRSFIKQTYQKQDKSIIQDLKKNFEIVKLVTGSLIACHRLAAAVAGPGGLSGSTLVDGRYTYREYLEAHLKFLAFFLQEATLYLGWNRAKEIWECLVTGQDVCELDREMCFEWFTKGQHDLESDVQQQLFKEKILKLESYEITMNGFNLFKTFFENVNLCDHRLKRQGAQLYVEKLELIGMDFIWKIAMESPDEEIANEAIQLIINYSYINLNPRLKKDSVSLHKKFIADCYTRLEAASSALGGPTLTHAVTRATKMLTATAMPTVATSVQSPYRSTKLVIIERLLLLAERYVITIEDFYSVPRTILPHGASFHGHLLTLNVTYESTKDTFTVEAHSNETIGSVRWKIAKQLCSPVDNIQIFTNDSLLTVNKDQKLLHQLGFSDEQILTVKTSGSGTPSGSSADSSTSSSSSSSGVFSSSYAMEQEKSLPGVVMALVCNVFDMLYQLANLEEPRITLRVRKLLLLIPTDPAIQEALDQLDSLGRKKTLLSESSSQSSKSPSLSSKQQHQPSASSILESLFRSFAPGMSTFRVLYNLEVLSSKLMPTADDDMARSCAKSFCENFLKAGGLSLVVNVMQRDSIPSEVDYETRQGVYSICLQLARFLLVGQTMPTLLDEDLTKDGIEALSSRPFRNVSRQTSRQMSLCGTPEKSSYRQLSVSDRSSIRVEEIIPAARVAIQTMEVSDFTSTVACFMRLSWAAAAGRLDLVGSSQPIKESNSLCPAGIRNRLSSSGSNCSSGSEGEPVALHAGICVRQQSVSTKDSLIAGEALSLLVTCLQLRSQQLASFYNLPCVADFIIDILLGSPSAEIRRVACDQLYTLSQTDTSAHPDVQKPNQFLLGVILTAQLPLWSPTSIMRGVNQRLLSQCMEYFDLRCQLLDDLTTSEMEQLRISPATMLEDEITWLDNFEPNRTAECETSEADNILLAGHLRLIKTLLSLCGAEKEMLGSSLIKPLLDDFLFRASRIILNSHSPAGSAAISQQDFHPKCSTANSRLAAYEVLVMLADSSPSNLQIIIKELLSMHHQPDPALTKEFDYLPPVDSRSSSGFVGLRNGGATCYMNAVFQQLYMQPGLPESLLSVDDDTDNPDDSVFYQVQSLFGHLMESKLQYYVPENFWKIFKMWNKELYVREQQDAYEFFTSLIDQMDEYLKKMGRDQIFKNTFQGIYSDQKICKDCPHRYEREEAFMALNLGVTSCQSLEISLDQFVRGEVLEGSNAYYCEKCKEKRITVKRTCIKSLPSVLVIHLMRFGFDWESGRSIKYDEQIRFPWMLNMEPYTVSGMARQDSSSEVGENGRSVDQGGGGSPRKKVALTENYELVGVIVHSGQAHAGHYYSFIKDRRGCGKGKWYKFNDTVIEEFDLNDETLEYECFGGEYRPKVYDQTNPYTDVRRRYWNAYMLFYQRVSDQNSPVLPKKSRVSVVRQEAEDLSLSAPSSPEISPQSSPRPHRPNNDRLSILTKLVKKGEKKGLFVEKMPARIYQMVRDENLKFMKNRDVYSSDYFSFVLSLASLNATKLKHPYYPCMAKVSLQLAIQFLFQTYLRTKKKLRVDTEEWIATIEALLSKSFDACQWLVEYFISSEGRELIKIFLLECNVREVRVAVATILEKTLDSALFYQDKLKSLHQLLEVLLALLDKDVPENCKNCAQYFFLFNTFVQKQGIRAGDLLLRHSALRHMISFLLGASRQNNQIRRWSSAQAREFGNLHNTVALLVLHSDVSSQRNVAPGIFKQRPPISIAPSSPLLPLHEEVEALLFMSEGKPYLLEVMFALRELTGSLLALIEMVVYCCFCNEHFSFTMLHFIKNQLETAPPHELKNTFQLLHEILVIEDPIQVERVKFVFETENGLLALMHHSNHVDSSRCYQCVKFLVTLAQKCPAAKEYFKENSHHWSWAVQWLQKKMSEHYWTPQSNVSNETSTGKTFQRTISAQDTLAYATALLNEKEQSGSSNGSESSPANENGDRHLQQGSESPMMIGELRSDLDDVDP
Method in brief: as §1

USP25 = molecular target: T3, USP25 (UniProt Q9UHP3)
T3 sequence (whole entry): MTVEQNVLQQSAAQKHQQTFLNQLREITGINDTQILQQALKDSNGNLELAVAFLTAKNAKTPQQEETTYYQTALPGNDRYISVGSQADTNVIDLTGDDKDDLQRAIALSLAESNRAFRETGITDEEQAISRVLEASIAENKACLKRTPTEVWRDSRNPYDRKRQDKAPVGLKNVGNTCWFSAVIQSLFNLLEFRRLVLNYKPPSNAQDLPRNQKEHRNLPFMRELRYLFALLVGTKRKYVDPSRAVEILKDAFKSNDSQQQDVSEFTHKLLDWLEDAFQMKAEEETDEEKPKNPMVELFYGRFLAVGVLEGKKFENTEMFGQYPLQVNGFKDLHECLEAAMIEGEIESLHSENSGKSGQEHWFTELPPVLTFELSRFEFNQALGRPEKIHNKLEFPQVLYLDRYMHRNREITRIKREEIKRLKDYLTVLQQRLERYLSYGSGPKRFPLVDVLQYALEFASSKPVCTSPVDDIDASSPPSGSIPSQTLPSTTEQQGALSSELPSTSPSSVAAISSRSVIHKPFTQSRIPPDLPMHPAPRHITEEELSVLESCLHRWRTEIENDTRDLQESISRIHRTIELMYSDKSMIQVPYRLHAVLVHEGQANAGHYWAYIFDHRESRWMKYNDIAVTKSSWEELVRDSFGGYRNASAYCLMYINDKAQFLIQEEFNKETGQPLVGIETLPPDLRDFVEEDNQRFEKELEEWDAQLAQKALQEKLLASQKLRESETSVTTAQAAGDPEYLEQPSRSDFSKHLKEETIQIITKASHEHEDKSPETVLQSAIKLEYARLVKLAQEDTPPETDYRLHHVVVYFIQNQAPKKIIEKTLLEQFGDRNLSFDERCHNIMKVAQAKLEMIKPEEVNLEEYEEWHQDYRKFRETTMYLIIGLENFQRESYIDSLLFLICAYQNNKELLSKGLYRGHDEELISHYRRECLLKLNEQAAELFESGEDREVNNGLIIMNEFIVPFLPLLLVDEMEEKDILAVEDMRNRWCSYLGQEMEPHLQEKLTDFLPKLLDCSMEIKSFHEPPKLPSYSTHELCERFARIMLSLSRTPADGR
Method in brief: as §1

USP28 = molecular target: T4, USP28 (UniProt Q96RU2)
T4 sequence (whole entry): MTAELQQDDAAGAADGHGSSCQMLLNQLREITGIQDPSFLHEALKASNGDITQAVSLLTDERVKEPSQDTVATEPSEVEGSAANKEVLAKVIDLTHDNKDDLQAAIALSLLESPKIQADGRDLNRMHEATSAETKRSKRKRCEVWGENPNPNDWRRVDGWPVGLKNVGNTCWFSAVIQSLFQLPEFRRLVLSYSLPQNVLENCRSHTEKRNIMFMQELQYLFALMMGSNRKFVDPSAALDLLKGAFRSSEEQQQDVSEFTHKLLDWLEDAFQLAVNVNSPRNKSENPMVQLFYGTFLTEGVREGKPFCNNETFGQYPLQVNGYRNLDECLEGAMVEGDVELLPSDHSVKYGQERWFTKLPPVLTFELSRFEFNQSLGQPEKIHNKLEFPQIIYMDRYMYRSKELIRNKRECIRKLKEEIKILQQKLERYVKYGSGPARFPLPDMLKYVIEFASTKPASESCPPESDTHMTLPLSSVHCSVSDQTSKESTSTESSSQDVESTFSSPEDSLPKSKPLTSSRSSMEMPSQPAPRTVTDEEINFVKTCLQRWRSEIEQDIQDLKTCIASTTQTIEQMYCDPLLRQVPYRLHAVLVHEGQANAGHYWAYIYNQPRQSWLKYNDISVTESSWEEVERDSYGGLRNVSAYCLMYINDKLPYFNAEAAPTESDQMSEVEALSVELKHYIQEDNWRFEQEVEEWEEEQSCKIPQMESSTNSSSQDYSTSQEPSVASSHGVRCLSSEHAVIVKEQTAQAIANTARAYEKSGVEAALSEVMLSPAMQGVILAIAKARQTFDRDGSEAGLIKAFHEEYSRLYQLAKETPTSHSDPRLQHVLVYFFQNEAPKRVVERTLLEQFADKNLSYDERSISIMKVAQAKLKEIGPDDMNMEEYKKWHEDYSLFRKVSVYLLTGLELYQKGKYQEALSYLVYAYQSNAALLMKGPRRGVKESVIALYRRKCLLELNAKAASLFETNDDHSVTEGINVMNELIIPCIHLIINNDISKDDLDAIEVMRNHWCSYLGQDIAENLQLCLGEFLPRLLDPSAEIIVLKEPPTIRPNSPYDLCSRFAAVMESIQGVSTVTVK
Method in brief: as §1

Measured: log2 ratio of Biotin-Ahx-Ub-VS probe labelling

Cl.O=C(CCl)N1CCN(Cc2ccccc2)CC1
inactive: USP19 -0.21 | USP22 -0.403 | USP24 -0.611 | USP25 -0.226 | USP28 -0.511
